IDE act: IDE (human) activation, cell-based; AID 493087; activation, % at 5.96 µM; 340,000 tested, 0.073% active; HEK cells, FAbeta-B cleavage, fluorescence polarization; 0% vehicle, 100% cell-free pure enzyme wells; P14735;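 active = activation above the mean of all tested compounds plus 3 SD, set per screening campaign, cut at about 17% in these data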
ALR H2O2 inh: blocks human ALR sulfhydryl oxidase activity; inhibition, % (test concentration not listed); purified ALR, DTT oxidation, H2O2 HRP-luminol luminescence; P55789; 290,000 tested, 3.8% active;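 active = mean replicate inhibition above about 79%, with every replicate also reaching it, limit read from the data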
PolyA inh: inhibitors of polyadenylation in S. cerevisiae. activity score, % at 12 µM. S. cerevisiae SKY197-pL101 polyadenylation reporter, beta-gal luminescence; efflux-impaired pdr1/pdr3 knockout yeast; score 100 = 6 SD above DMSO. 300,000 tested, 0.02% active;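 active = lowest replicate activity score at least 50, where 100 means six control SD above control mean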;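 note: yeast exposed to compound for 9 h at 30 °C; higher score means more reporter readthrough which indicates perturbed polyadenylation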
PfM18AAP inh-1: blocks P. falciparum M18 aspartyl aminopeptidase; 290,000 tested, 1.2% active; recombinant PfM18AAP, H-Glu-NHMec fluorogenic cleavage; AID 1822; inhibition, % at 7.35 µM;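 active = inhibition above the campaign mean inhibition over all tested compounds plus 3 SD, cut at about 28% in these data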
CaV13 ICDI inh: Primary screen for inhibitors of IQ motif and Ca2+-dependent inactivation inhibitor domain binding in CACNA1D, Förster resonance energy transfer in living cells, …; HEK cells, CFP/YFP FRET ICDI-IQ, plate reader, 10 min; percent FRET-ratio fall versus neutral wells; inhibition, % at 12.3 µM; 340,000 tested, 0.098% active;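 active = mean replicate inhibition of at least 30% and at least 1% of replicates passing that level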
IDE inh: inhibits human insulin-degrading enzyme in HEK cells; P14735; FAbetaB cleavage, fluorescence polarization; inhibition, % at 5.59 µM; 320,000 tested, 0.41% active; AID 434962;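 active = percent inhibition above the average of all tested compounds plus 3 SD, set per screening campaign, cut at about 16% in these data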;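 note: IDE supplied by intact live HEK cells; FP after avidin binding of uncleaved biotin substrate so inhibition keeps polarization high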
PfM18AAP inh-2: confirmation of Plasmodium falciparum M18 aspartyl aminopeptidase inhibitors; shares compounds with PfM18AAP inh-1; recombinant PfM18AAP, H-Glu-NHMec fluorogenic cleavage; inhibition, % at 7.35 µM; 2,400 tested, 28% active;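 active = mean inhibition over replicate wells above the hit cutoff set for the earlier primary screen, cut at about 29% in these data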
CTSL1 confirm: Cathepsin L (human) inhibition, confirmation | purified cathepsin L1, Z-Leu-Arg-MCA fluorescence | 2,400 tested, under 10 active | inhibition, % at 5.96 µM | shares compounds with PfM18AAP inh-1;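 active = average inhibition across replicates above the hit cutoff set in the earlier primary screen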
Hits are given with their value. Sampled rows, rich in hits. Any-hit rate of the full collection: about 4.1%.

Screening N#Cc1ccsc1NC(=O)CSc1ncn[nH]1 returned IDE act inactive, ALR H2O2 inh inactive, PolyA inh inactive, PfM18AAP inh-1 inactive, CaV13 ICDI inh inactive and IDE inh inactive.
`O=S(=O)(c1ccc2nc(-c3ccccc3)[nH]c2c1)N1CCN(c2cccc(Cl)c2)CC1` gave IDE act inactive, ALR H2O2 inh inactive, PolyA inh inactive, PfM18AAP inh-1 inactive, CaV13 ICDI inh inactive and IDE inh inactive.
Screening O=C(O)[C@H]1CCCN1C(=O)c1ccccc1N1C(=O)[C@@H]2Cc3c([nH]c4ccccc34)C(c3cccc(Cl)c3)N2C1=O (stereo partly drawn) returned IDE act inactive, PolyA inh inactive, PfM18AAP inh-1 inactive and IDE inh inactive.
`O=C(NC(=S)NNC(=O)c1ccccc1O)c1cccs1` gave IDE act inactive, ALR H2O2 inh inactive, PolyA inh inactive, PfM18AAP inh-1 44.0, CaV13 ICDI inh inactive, IDE inh inactive, PfM18AAP inh-2 inactive and CTSL1 confirm inactive.
`O=C(COc1ccccc1)NCC(=O)N/N=C/c1cc(Br)ccc1OCc1ccccc1` gave IDE act inactive, ALR H2O2 inh inactive, PfM18AAP inh-1 inactive, CaV13 ICDI inh inactive and IDE inh inactive.
For S=C(NCCCN1CCOCC1)Nc1ccc(Cl)cc1Cl the results were IDE act inactive, ALR H2O2 inh inactive, PolyA inh inactive, PfM18AAP inh-1 inactive, CaV13 ICDI inh inactive and IDE inh inactive.
`CCOc1ccc(CC(=O)C2C(=O)CCCC2=O)cc1OCC` gave IDE act inactive, ALR H2O2 inh inactive, PolyA inh inactive, PfM18AAP inh-1 33.0, IDE inh inactive, PfM18AAP inh-2 inactive and CTSL1 confirm inactive.
O=C(N/N=C/c1sc(=O)[nH]c1-[n+]1ccc2ccccc2c1)c1ccccc1[O-] was read as IDE act inactive, PolyA inh inactive, PfM18AAP inh-1 32, CaV13 ICDI inh inactive, IDE inh inactive, PfM18AAP inh-2 inactive and CTSL1 confirm inactive.
Cc1ccsc1C=C1C(=O)c2ccccc2C1=O was read as IDE act inactive, ALR H2O2 inh inactive, PolyA inh inactive, PfM18AAP inh-1 inactive, CaV13 ICDI inh inactive and IDE inh inactive.
Screening O=C(COC(=O)C1c2ccccc2Oc2ccccc21)Nc1ccc2c(c1)OCO2 returned IDE act inactive, ALR H2O2 inh inactive, PolyA inh inactive, PfM18AAP inh-1 inactive, CaV13 ICDI inh inactive and IDE inh inactive.
CC(=O)c1sc2nsc(SCCN3CCOCC3)c2c1N was read as ALR H2O2 inh inconclusive, PolyA inh inactive, PfM18AAP inh-1 60, CaV13 ICDI inh inactive, IDE inh inactive, PfM18AAP inh-2 inactive and CTSL1 confirm inactive.
CC(C)N1CCN(S(=O)(=O)c2ccccc2)c2ccccc21 was read as IDE act inactive and CaV13 ICDI inh inactive.
Screening C=CCN=c1scc(-c2ccccc2)n1/N=C/c1ccccn1 returned IDE act inactive, ALR H2O2 inh inactive, PolyA inh inactive, PfM18AAP inh-1 inactive, CaV13 ICDI inh inactive and IDE inh inactive.
`COc1ccc(-n2nnc3c(SC(C(C)=O)C(=O)N(C)C)ncnc32)cc1` (stereo not drawn) gave IDE act inactive, ALR H2O2 inh inactive, PolyA inh inactive, PfM18AAP inh-1 46.2, CaV13 ICDI inh inactive, IDE inh inactive, PfM18AAP inh-2 inactive and CTSL1 confirm inactive.
Oc1ccccc1N=Cc1ccc[nH]1 was read as IDE act inactive, ALR H2O2 inh inactive, PolyA inh inactive, PfM18AAP inh-1 35, CaV13 ICDI inh inactive, IDE inh inactive, PfM18AAP inh-2 inactive and CTSL1 confirm inactive.
Screening O=C(Nc1ccccc1)Nn1cnnc1 returned IDE act inactive, ALR H2O2 inh inactive, PolyA inh inactive, PfM18AAP inh-1 56.4, CaV13 ICDI inh inactive, PfM18AAP inh-2 40.0 and CTSL1 confirm inactive.
O=C1c2ccccc2C(=O)N1/N=C/c1ccc(O)c(O)c1 was read as IDE act inactive, ALR H2O2 inh 98.7, PolyA inh inactive, PfM18AAP inh-1 56.7, CaV13 ICDI inh inactive, IDE inh inactive, PfM18AAP inh-2 68.3 and CTSL1 confirm inactive.
Screening O=C(O)c1c[nH]c(=S)n1-c1ccc(F)cc1 returned IDE act inactive, ALR H2O2 inh inactive, PolyA inh inactive, PfM18AAP inh-1 51.0, IDE inh inactive, PfM18AAP inh-2 39.5 and CTSL1 confirm inactive.
O=C(NCc1ccccn1)c1cccn1-c1ncc(C(F)(F)F)cc1Cl was read as IDE act inactive, ALR H2O2 inh inactive, PolyA inh inactive, PfM18AAP inh-1 inactive, CaV13 ICDI inh inactive and IDE inh inactive.
Screening Cc1nc2ccccc2nc1N/N=C/c1ccc(O)cc1 returned IDE act inactive, ALR H2O2 inh 84.7, PolyA inh inactive, PfM18AAP inh-1 36.8, CaV13 ICDI inh inactive, IDE inh inactive, PfM18AAP inh-2 inactive and CTSL1 confirm inactive.
`COC(=O)c1cc(O)c(O)c(O)c1` gave IDE act inactive, ALR H2O2 inh 96, PolyA inh inactive, PfM18AAP inh-1 32, CaV13 ICDI inh inactive, IDE inh inactive, PfM18AAP inh-2 inactive and CTSL1 confirm inactive.
Oc1ccc(/C=C/c2cc(O)cc(O)c2)cc1 was read as IDE act inactive, ALR H2O2 inh 79, PolyA inh inactive, PfM18AAP inh-1 59, CaV13 ICDI inh inactive, IDE inh inactive, PfM18AAP inh-2 59 and CTSL1 confirm inactive.
Screening Cc1ccsc1/C=c1\sc2ncnn2c1=O returned IDE act inactive, ALR H2O2 inh inactive, PolyA inh inactive, PfM18AAP inh-1 87.0, CaV13 ICDI inh inactive, IDE inh inactive, PfM18AAP inh-2 55.2 and CTSL1 confirm inactive.
Screening Cc1cc(NC(=O)CCC(=O)N(c2ccc(F)cc2)C(C(=O)NC2CCCC2)c2cccnc2)no1 (stereo not drawn) returned IDE act inactive, ALR H2O2 inh inactive, PolyA inh inactive, PfM18AAP inh-1 inactive, CaV13 ICDI inh inactive and IDE inh inactive.
For CCc1ccccc1NC(=S)Nn1cnnc1 the results were IDE act inactive, ALR H2O2 inh inactive, PfM18AAP inh-1 76, CaV13 ICDI inh inactive, PfM18AAP inh-2 70 and CTSL1 confirm inactive.
Screening Cc1cccc(C(=O)NCCC(=O)NCc2ccccc2F)c1 returned IDE act inactive, CaV13 ICDI inh inactive and IDE inh inactive.
Screening Cc1ccc(C(C)NC(=O)c2ccncc2)c(C)c1 (stereo not drawn) returned IDE act inactive, ALR H2O2 inh inactive, PolyA inh inactive, PfM18AAP inh-1 inactive, CaV13 ICDI inh inactive and IDE inh inactive.
COc1ccc(C(=O)Nc2cc(C)on2)cc1 was read as IDE act inactive, ALR H2O2 inh inactive, PolyA inh inactive, PfM18AAP inh-1 inactive, CaV13 ICDI inh inactive and IDE inh inactive.
